A selection: hits, their analogues and other compounds. The true share with any hit is near 3%.
PAFAH2 inh – PAFAH2 enzyme inhibitors, primary screen, biochemical, fluorescence polarization, human; Platelet-activating factor acetylhydrolase 2, cytoplasmic (Homo sapiens), Q99487; recombinant PAFAH2, FP-rhodamine activity probe; inhibition, % at 3.39 µM; actives 0.99% (n = 340,000); AID 492956, 2010;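 active = inhibition above the mean over all tested compounds plus 3 SD, cut at about 30% in these data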;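 also: inhibitors block probe labeling of enzyme so polarization drops; 0% = enzyme with DMSO and 100% = wells lacking PAFAH2 protein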
PAFAH1B3 inh – PAFAH1B3 enzyme inhibitors, primary screen, biochemical, fluorescence polarization, human; inhibition, % at 3.39 µM; AID 492972, 2010; recombinant PAFAH1B3, FP-rhodamine probe; Platelet-activating factor acetylhydrolase IB subunit alpha1 (Homo sapiens), Q15102; actives 0.28% (n = 340,000);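 active = inhibition above the screen-wide average of all tested compounds plus 3 SD, cut at about 25% in these data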;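 also: 0% = enzyme with DMSO only and 100% = wells lacking PAFAH1B3 protein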
DAGLB inh – DAGLB lipase inhibitors, primary screen, biochemical, fluorescence, HTS. HEK293T DAGLB membrane lysate, EnzChek fluorogenic substrate. AID 504411, 2011. actives 0.059% (n = 340,000). inhibition, % at 5.17 µM. Diacylglycerol lipase-beta (Homo sapiens), Q8NCG7; in the data active = inhibition above about 34%;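 also: 0% = enzyme with vehicle and 100% = wells lacking enzyme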
pPAFAH inh – pPAFAH enzyme inhibitors, primary screen, biochemical, fluorescence polarization, human | recombinant pPAFAH, FP-rhodamine probe fluorescence polarization | inhibition, % at 3.39 µM | actives 1.5% (n = 330,000) | AID 463082, 2010;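 active = inhibition above the mean inhibition across the screen plus 3 SD, cut at about 25% in these data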;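 also: inhibitors block binding of the rhodamine activity-based probe so polarization drops; 0% = enzyme with DMSO and 100% = wells lacking pPAFAH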
ATG4B inh – ATG4B protease inhibitors, primary screen, biochemical, fluorescence, uHTS | Cysteine protease ATG4B (Homo sapiens), Q9Y4P1 | ATG4B cleavage of LC3-PLA2, NBD-HPC fluorescence, 1 h | inhibition, % at 8.33 µM | actives 0.51% (n = 340,000) | AID 504462, 2011; in the data active = inhibition above about 40%
Target sequence (Q9Y4P1 whole entry, looked up): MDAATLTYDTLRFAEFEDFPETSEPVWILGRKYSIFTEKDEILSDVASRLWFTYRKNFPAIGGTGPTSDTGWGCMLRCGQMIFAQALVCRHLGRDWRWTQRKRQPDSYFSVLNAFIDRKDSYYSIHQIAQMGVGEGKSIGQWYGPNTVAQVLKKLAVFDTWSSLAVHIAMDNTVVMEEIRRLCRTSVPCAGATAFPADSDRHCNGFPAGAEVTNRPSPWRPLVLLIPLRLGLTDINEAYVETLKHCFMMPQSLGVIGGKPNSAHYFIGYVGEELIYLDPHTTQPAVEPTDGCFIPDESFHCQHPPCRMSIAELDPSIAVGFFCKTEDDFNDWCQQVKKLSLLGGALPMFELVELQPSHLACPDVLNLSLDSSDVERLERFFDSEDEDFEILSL
PAFAH1B2 FP inh – PAFAH1B2 enzyme inhibitors, primary screen, biochemical, fluorescence polarization, human; Platelet-activating factor acetylhydrolase IB subunit alpha2 (Homo sapiens), P68402; inhibition, % at 3.39 µM; actives 1.2% (n = 340,000); recombinant PAFAH1B2, FP-rhodamine activity probe;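 active = inhibition above the mean of all tested compounds plus 3 SD, cut at about 24% in these data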;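 also: 0% = enzyme with DMSO and 100% = wells lacking PAFAH1B2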
Starred values were filed as active, the others as inactive; x = no result shown.

SMILES	PAFAH2 inh	PAFAH1B3 inh	DAGLB inh	pPAFAH inh	ATG4B inh	PAFAH1B2 FP inh
O=[N+]([O-])c1cc(S(=O)(=O)Nc2ccccc2)ccc1N1CCN(c2ccc(O)cc2)CC1	7	12	2	30*	6	0
Cc1ccc(C(=O)O)cc1NC(=O)CSc1nnc(-c2ccccc2F)n1C1CCCCC1	6	9	1	3	-2	26*
CN(C)c1nc(N)c(C#N)c(C#N)c1C#N	-2	7	-3	x	-1	2
COc1ccc(NS(=O)(=O)c2ccc(N3CCOCC3)c(NC(=O)c3cccc(F)c3)c2)cc1	7	5	-2	33*	17	-5
COc1cccc(CN(C)C(=O)c2ccc(COc3ccc(Cl)cc3)cc2)c1OC	-7	-3	-23	8	-9	25*
COc1ccc2c(c1)C(c1ccc(C)o1)=NNC(c1cccnc1)=N2	-10	13	1	2	11	1
CCOc1cc(NS(=O)(=O)c2ccccc2)c(OCC)cc1NC(=O)c1ccco1	9	7	0	31*	-8	2
Oc1ccc(N=Cc2ccc(O)c(O)c2)cc1	18	34*	9	34*	-14	13
O=C(O)c1cc(S(=O)(=O)N2CCCCC2)ccc1N1CCOCC1	1	7	1	5	0	9
COc1cc(/C=C2\C(=O)N(c3ccc(NC(C)=O)cc3)N=C2c2ccccc2)ccc1O	4	1	12	8	-5	4
COc1cc(CNc2ccc(N3CCCC3)cc2)cc(Cl)c1OC	-4	10	6	28*	3	7
O=C(CSc1ccccc1)NC(=O)NCc1ccccc1	5	2	1	6	-9	32*
COc1ccc(S(=O)(=O)Oc2ccc3ccccc3c2)cc1	2	12	-10	0	0	7
N/C(Cc1ccc([N+](=O)[O-])cc1)=N\OC(=O)c1ccc(Br)cc1	41*	6	-3	30*	-13	3
O=C(O)c1ccc(S(=O)(=O)c2ccc3c(c2)C(=O)N(NC(=O)c2ccc(O)cc2)C3=O)cc1	2	4	4	0	1	4
O=C(COC(=O)/C=C/c1cccc(Cl)c1)Nc1cccc(S(=O)(=O)NC2=NCCC2)c1	25	-2	-2	0	-13	1
COC(=O)c1ccccc1NC(=O)CCCn1nc([N+](=O)[O-])cc1C	-1	4	-1	0	-4	5
O=C(COC(=O)c1c(Cl)cccc1Cl)NC1CCCCCCC1	7	6	-13	10	-5	12
O=C(N/N=C/C(Cl)=C/c1ccccc1)c1ccc2c(c1)OCO2	1	-3	-1	5	5	-4
CSc1ccc(CN(C)C(=O)C23CC4CC(CC(Cl)(C4)C2)C3)cc1	0	0	-6	6	-12	2
CC(CS(=O)(=O)c1ccc2c(c1)NC(=O)CS2)C(=O)N1CCN(c2cccc(Cl)c2)CC1 (stereo not drawn)	-2	0	1	25*	-3	-1
Cc1[nH]n(-c2ccccc2)c(=O)c1CCO	-2	3	-2	2	-1	2
CC(NC(=O)c1ccc([N+](=O)[O-])o1)C12CC3CC(CC(C3)C1)C2 (stereo not drawn)	16	11	-2	0	2	39*
O=C1N[C@@H](Cc2c[nH]c3ccccc23)COC(=O)[C@@H](Cc2ccc(F)cc2)C/C=C\C[C@H]1CC(=O)N(CCO)Cc1ccccc1	4	5	-7	28*	-22	15
Cc1ccc(S(=O)(=O)Nc2ccc(-c3nc4ccc(C)cc4s3)cc2)cc1	-2	-2	-3	26*	-10	-7
SMILES	PAFAH2 inh	PAFAH1B3 inh	DAGLB inh	pPAFAH inh	ATG4B inh	PAFAH1B2 FP inh
CC1CCN(S(=O)(=O)c2ccc(NC(=O)Cc3cccs3)cc2)CC1	2	-1	-3	13	1	31*
CCN(CC)c1ccc(/C=N/N(c2ccccc2)c2ccccc2)c(O)c1	-2	2	-6	10	-6	0
CSc1ncccc1C(=O)OCC(=O)NC1CCCC1	15	-3	0	1	-14	4
COc1ccc(CNC(=O)N2CCN(c3cccc(C)c3C)CC2)cc1OC	4	6	-1	23	3	4
O=C(CSc1ccccc1)N/N=C/c1ccccc1O	14	4	0	4	-5	27*
Oc1ccc(N=C/C=C/c2cccc(Br)c2)cc1-c1nc2ccccc2s1	8	16	15	37*	7	4
N#Cc1ccc(NC(=O)COC(=O)C2=COCCO2)cc1	28	4	1	5	2	-2
Cc1cc2[nH]c(=O)c(=O)[nH]c2cc1S(=O)(=O)NC1CCC(C)CC1 (stereo not drawn)	-3	-1	1	0	4	26*
COc1cc(CNCCO)cc(Cl)c1OCc1ccc(Cl)cc1Cl	7	13	-4	28*	6	8
COc1cccc2c1C1(O)C2CCCCCCCCCC12OCCCO2 (stereo not drawn)	11	0	-8	x	-5	25*
O=C(O)CCC(=O)N1CCN(c2nc(-c3ccccc3Cl)c3cc(Br)ccc3n2)CC1	8	6	2	33*	4	0
COc1cc2c(cc1OC)C(c1cccc(OC)c1OC)CC(=O)N2 (stereo not drawn)	-3	-5	-2	4	-9	11
N#Cc1c(SCC(=O)Nc2cccc(F)c2)sc2c(O)cc(=O)[nH]c12	15	18	6	30*	6	8
CC(C)CC(C(=O)Nc1oc(-c2ccco2)c(-c2ccco2)c1C#N)N1C(=O)c2ccccc2C1=O (stereo not drawn)	18	7	3	32*	18	3
COc1ccc(CC(=O)Nc2c3c(nn2C(C)(C)C)CS(=O)(=O)C3)cc1OC	-1	4	-1	0	6	2
Cc1cccc(C)c1NC(=O)COC(=O)c1cccc2c1C(=O)c1ccccc1C2=O	10	-3	2	4	-4	-13
O=C(COC(=O)c1ccc(Cl)c(Cl)c1)NC1CCCC1	58*	9	-2	34*	-4	5
COc1ccc(NS(=O)(=O)c2ccc(NS(=O)(=O)c3ccc(C)cc3)cc2)nn1	6	11	-1	10	6	24*
Cc1ccc(-c2csc(N)n2)cc1	12	3	2	x	1	70*

Assay outcomes from PubChem.
